# Screens (PubChem)
# A selection: hits, their analogues and other compounds. The true share with any hit is near 9%.
# HPGD inh – blocks human HPGD enzyme activity; P15428; purified HPGD, NADH fluorescence kinetic, PGE2 substrate; Potency, µM, usual class: inhibitors; actives 4.3% (n = 150,000); AID 894; active = well fitted inhibition curve with a large enough effect, not every such curve was filed as active; inconclusive = small, poorly fitted or top-dose-only effect, or another doubt; inactive = no such curve, though single readings can be large or run the other way
#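 NADH formation kinetics: reaction with 30 uM PGE2 and 1 mM NAD+ (final), 20 nM enzyme, Tris-HCl pH 8 with Tween 20, after 15 min compound preincubation at room temperature. Fluorescence change, last versus first of five reads.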
# HTT cytoprotect – cytoprotection in Huntington HTT-Q103 PC12 cell model; Potency, µM (highest dose often 56.4 µM), most hits filed as activators; actives 0.14% (n = 230,000); PC12 HTT-Q103 induced, cytoprotection, ATP luminescence, 40 h; also: nearly all actives have a fitted effect of over 45% in size
#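 ATP quantification (ATPlite) reports survival of PC12 cells in which tebufenozide, 100 nM final, switches on Htt exon 1 with 103 glutamines linked to GFP; compounds are titrated.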
# ALDH1A1 block – ALDH1A1 (human) enzyme inhibition; Purified ALDH1A1, NADH fluorescence, propionaldehyde substrate; AID 1030; Potency, µM (series often up to 75.3 µM), actives largely listed as inhibitors; P00352; actives 7.3% (n = 220,000); active = well fitted inhibition curve with a large enough effect, not every such curve was filed as active; inconclusive = small, poorly fitted or top-dose-only effect, or another doubt; inactive = no such curve, though single readings can be large or run the other way
# Target sequence (P00352 whole entry, looked up): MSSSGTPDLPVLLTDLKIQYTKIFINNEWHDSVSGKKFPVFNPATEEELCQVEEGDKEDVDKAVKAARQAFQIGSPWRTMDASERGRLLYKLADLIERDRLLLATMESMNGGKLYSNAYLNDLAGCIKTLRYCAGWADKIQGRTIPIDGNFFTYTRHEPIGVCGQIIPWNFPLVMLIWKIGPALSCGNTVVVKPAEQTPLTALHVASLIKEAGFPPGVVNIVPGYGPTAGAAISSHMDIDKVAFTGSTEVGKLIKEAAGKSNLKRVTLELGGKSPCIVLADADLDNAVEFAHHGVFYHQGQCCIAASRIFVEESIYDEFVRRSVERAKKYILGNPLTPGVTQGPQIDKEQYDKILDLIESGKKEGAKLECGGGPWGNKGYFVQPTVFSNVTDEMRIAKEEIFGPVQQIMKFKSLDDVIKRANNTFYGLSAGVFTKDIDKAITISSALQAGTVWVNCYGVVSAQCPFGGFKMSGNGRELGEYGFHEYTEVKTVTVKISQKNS
# Lamin A splicing – modulators of lamin A splicing. actives 0.01% (n = 200,000). HeLa LMNA splicing GFP/RFP minigene ratio, 48 h. Potency, µM (top dose mostly 46.1 µM), most hits filed as inhibitors; active = well fitted inhibition curve with a large enough effect in the signal ratio, with a control signal flat, not every such curve was filed as active; inconclusive = small, poorly fitted or top-dose-only effect, or effect the other way, or a change in a side signal; the % refers to the signal ratio
#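 S3 HeLa stable clones carrying a lamin A-EGFP splicing minigene plus DsRed2 were seeded at 600 cells/well in Opti-MEM with 2% FBS, pin-dosed and incubated 48 h at 37°C. Acumen cytometry (488 nm) gave the GFP/RFP total-intensity ratio.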
# KinaseGlo FLuc – counter-screen: inhibitors of Kinase-Glo firefly luciferase | actives 0.28% (n = 200,000) | Potency, µM (top dose mostly 38.3 µM), usual class: inhibitors | Kinase-Glo luciferase, ATP luminescence, 8 min | Q27757; also: nearly all actives have a fitted effect of over 60% in size
#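 Recombinant Kinase-Glo luciferase, 10 uM ATP (linear range), luciferin; imidazole pH 7.2 / KCl / MgCl2 / Tween / BSA buffer; 8 min RT; luminescence.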
# HTT aggregate – reduces HttQ103-GFP aggregates in PC12 cells | PC12 HttQ103-GFP aggregates, Acumen cytometry, 40 h | Potency, µM (series often up to 46.1 µM), hits mostly inhibitors | actives 1.1% (n = 220,000); also: nearly all actives have a fitted effect of over 60% in size
#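 Compounds (qHTS titration) were added to PC12 cells expressing an ecdysone-driven HTT exon 1 Q103–GFP fusion after induction with 100 nM tebufenozide. Aggregate formation was measured as GFP objects in cell lysates.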
# A number is an active result; . = inactive; ? = inconclusive; / = no result shown; ! = a repeat was not active; [ ] = dose if it differs, or a comment. Unless noted, calls follow the shape of the dose curve; as a rule, active = well fitted curve in the direction sought with a large enough effect; inconclusive = small, poorly fitted or top-dose-only effect, or another doubt; inactive = no such curve, though single readings can be large; an effect the other way counts as inactive or inconclusive.
SMILES,HPGD inh,HTT cytoprotect,ALDH1A1 block,Lamin A splicing,KinaseGlo FLuc,HTT aggregate
COc1ccc(CCN2C(=NC(=O)CC(C)C)SC3CS(=O)(=O)CC32)cc1 (configuration not stated),.,.,?,.,.,.
O=C(COc1ccccc1)NCC(=O)N/N=C/c1cccs1,.,.,22.4µM,.,.,.
O=c1cc(-c2ccccc2)oc2ccccc12,8.9µM,.,.,/,/,/
O=C1CC(SCc2nc3ccccc3[nH]2)C(=O)N1c1ccc(F)cc1 (configuration not stated),.,.,28µM,.,.,.
CCN1C(=O)CC(N2CCC(C(=O)N3CCOCC3)CC2)C1=O (configuration not stated),.,.,.,.,.,.
Cc1nnc(SCCn2c(N3CCCCCC3)nc3c2c(=O)[nH]c(=O)n3C)s1,.,.,.,.,.,.
COc1ccc(NC(=O)CC2SC(=NCc3ccccc3OC)NC2=O)cc1 (configuration not stated),.,.,.,.,.,.[9.22 µM]
Cc1cccc(NC(=O)c2oc3ccc(S(=O)(=O)N4CCOCC4)cc3c2C)c1C,?,.[0.074 µM],?,.,.,.
O=C(NC1CCCCC1)C(c1ccc(F)cc1)N(Cc1ccco1)C(=O)Cn1nnc2ccccc21 (configuration not stated),.,.,.,.,.,.
O=C1C(=O)N(Cc2ccco2)C(c2cccc(Cl)c2)/C1=C(\O)c1ccc2c(c1)OCCO2 (configuration not stated),.,.[1.9 µM],.,.,.,.
COC(=O)c1sccc1NC(=O)CN(C)NS(=O)(=O)c1ccc(F)cc1,.,.,1µM,.,.,.
O=C(NCC(=O)N(Cc1cccs1)C(C(=O)NC1CCCC1)c1ccncc1)c1ccco1 (configuration not stated),.,.,7.9µM,.,.,.
N#Cc1c[nH]n2c(=O)c3c(nc12)CCC3,/,.[10 µM],?,?,.,.[9.22 µM]
O=c1c(Cl)c(NCc2ccco2)cnn1C12CC3CC(CC(C3)C1)C2,/,.,?,/,.,.
Cc1ccc(C2CC(=O)Oc3ccc(C(C)(C)C)cc32)cc1 (configuration not stated),.,28µM,.,/,.,/
CN(C)S(=O)(=O)c1ccc(C(=O)NCc2ccco2)cc1,/,.[10 µM],?,/,.,.[9.22 µM]
NNC(=O)c1sc2cc(C(F)(F)F)cnc2c1-c1cccs1,/,.[10 µM],0.2µM,/,/,.[9.22 µM]
COCCN1C(=O)C(CC(=O)Nc2ccc(C(C)=O)cc2)SC1=Nc1ccccc1 (configuration not stated),.,.,.,.,.,.
COc1ccc(CC(=S)N2CCOCC2)cc1,?,.[10 µM],8.9µM,.,.,.
O=C(O)CCCCCNC(=O)/C=C/c1ccco1,/,.[10 µM],.,.,.,.[9.22 µM]
CCN1CCN(C(c2ccccc2Cl)c2c(O)cc(C)n(CCOC)c2=O)CC1 (configuration not stated),/,/,/,.,/,/
O=C1/C(=C/c2ccccn2)SC(=S)N1Cc1ccccc1,/,.[10 µM],/,/,/,.[9.22 µM]
COc1cc(/C=N/NC(=O)c2cccnc2)ccc1OC(=O)c1ccc2c(c1)OCO2,.,.,.,.,.,.
CCOC(=O)/C(=C\c1ccc(Cl)cc1)c1nc2sc(C)c(C)c2c(=O)[nH]1,22µM,.[10 µM],25µM,?,.,?
COc1cc(CNn2cn[nH]c2=S)cc(Cl)c1OCc1ccc(F)cc1,?,?,?,?,.,?
SMILES,HPGD inh,HTT cytoprotect,ALDH1A1 block,Lamin A splicing,KinaseGlo FLuc,HTT aggregate
COc1ccc(NS(=O)(=O)c2cccc(NC(=O)c3ccc(Cl)nc3)c2)cc1,/,.[10 µM],.,.,.,2.5µM
Cc1ccc(-c2ccc(C3C(C#N)=C(N)Oc4n[nH]c(C)c43)o2)cc1 (configuration not stated),.,.,?,?,.,?
Cc1cccc(NC2SC(=O)N(c3ccccc3)C2=O)c1 (configuration not stated),.,.,1.3µM,.,.,.
CCOc1cc(/C=N/O)cc(Br)c1OCC(=O)NCc1ccccc1,18µM,.[0.074 µM],?,?,.,.
O=C(c1cccc(F)c1)N1CCC2(CCCN(c3cccc(-c4ccccc4)c3)C2)CC1,.,.,11µM,/,.,/
COc1ccc(-n2nc(C(=O)NCC(=O)NCC3CCCO3)c3ccccc3c2=O)cc1 (configuration not stated),.,.,?,.,.,?
COc1ccc(C(=O)NCCn2ccc3ccccc32)c(OC)c1,?,.,10µM,?,.,.
COc1ccc2cc(C(=O)N3CCOCC3)sc(=O)c2c1OC,22µM,.,.,.,.,.
O=C(O)CCC(=O)Nc1cccc(C(=O)c2ccccc2)c1,/,.[10 µM],/,/,/,.[9.22 µM]
Cc1ccccc1OCc1nc2ccccc2[nH]1,/,.[10 µM],.,/,13µM,.[9.22 µM]
